Source: PubChem (Sanford-Burnham Center for Chemical Genomics)
Shown are actives, neighbours in structure and some others; about 4.1% of the full set was active somewhere.
tim23-1 inh – tim23-1 yeast growth inhibition; S. cerevisiae tim23-1 growth, BacTiter-Glo luminescence, 24 h; inhibition, % at 20 µM; hit rate 1.3% among 330,000;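 active means growth inhibition of the mutant yeast at or above 50%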;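 further: temperature-sensitive mutant grown at 25 °C; plate controls were DMSO-treated mutant yeast for no effect and medium wells lacking yeast for full effect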
NALP1 yeast inh – blocks the NALP1 inflammasome reconstituted in yeast | AID 2071 | S. cerevisiae NALP1/ASC/caspase-1 growth, X-gal OD620, 72 h | hit rate 0.61% among 280,000 | inhibition, % at 10 µM; in the data active means inhibition mostly above about 24%, no sharp cut-off; inactive means mostly below about 32%
NLRP3 yeast inh – blocks the NALP3 inflammasome reconstituted in yeast. Yeast reconstituted NLRP3/ASC/caspase-1, beta-gal luminescence, 24 h. inhibition, % at 10 µM. hit rate 0.39% among 330,000;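 active means inhibition of 50% or more; inactive means inhibition below 50%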;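 further: plate controls were induced DMSO wells for no effect and uninduced yeast grown without galactose for full effect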
tim10-1 inh – growth inhibitors of tim10-1 mutant yeast | S. cerevisiae tim10-1 ts strain growth, BacTiter-Glo, 24 h | inhibition, % at 20 µM | hit rate 2.2% among 330,000 | AID 463190;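 active means inhibition of at least 40%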;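 further: mutant grown at 25 °C; 0% = DMSO wells with yeast and 100% = wells holding no yeast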
TIM10 inh – inhibits growth of TIM10 yeast strain; S. cerevisiae TIM10 strain growth, BacTiter-Glo luminescence, 24 h; inhibition, % at 10 µM; hit rate 1.4% among 330,000; AID 463195;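 active means inhibition of 40% or more at the single tested concentration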;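 further: wild-type TIM10 isogenic control strain grown at permissive 25 °C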
tim10-1 confirm – confirmation of tim10-1 mutant yeast growth inhibitors | AID 463213 | shares compounds with tim10-1 inh | hit rate 56% among 7,400 | S. cerevisiae tim10-1 ts strain growth, BacTiter-Glo, 24 h | inhibition, % at 20 µM;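 active means inhibition of yeast growth at or above a set limit in either of two repeat tests at 20 µM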;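 further: tim10-1 mutant grown at permissive 25 °C to find synthetic lethal compounds; 0% = DMSO yeast wells and 100% = medium wells without yeast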
* hit, by the source's call; / = no result given.

SMILES	tim23-1 inh	NALP1 yeast inh	NLRP3 yeast inh	tim10-1 inh	TIM10 inh	tim10-1 confirm
O=C(CSCc1ccccc1Cl)NNC(=S)Nc1ccccc1	26	4	24	49*	28	43*
Cc1oc(=O)c(NC(=O)c2ccc(Cl)cc2)cc1C(=O)c1ccccc1	37	14	29	56*	28	57*
O=C(CN1CCOCC1)N/N=C/c1c(O)ccc2ccccc12	49	4	28	46*	22	5
Cc1c(OCC(=O)OC(C)(C)C)ccc2c3c(c(=O)oc12)CCC3	20	22	19	13	20	/
O=C(c1cc2cc(F)ccc2[nH]1)N1CCN(Cc2ccc3c(c2)OCO3)CC1	30	19	8	44*	20	-18
CC(Sc1ccc2c(c1)OCCO2)C(=O)Nc1ccc(N2CCOCC2)cc1 (stereo unspecified)	21	22	17	4	7	/
O=C(NCc1ccncc1)c1cc(C(=O)C2CC2)c[nH]1	9	-34	29	2	-16	/
Cc1cc(N2CCC(C(=O)NC3CC3)CC2)nc(-c2ccccc2)n1	20	-15	8	14	2	/
COc1cccc(CC2(CO)CCN(Cc3cccn3-c3cccnc3)CC2)c1	27	-11	6	10	14	/
CCC(c1ccccc1)c1nnc(NC(=O)c2ccco2)s1 (stereo unspecified)	10	/	-1	7	8	/
CC(C)Cc1nc2oc3c(NCC4CCCO4)ncnc3c2c2c1CCC2 (stereo unspecified)	24	16	7	45*	25	27
CCOC(=O)COc1ccc(/C=C2\NC(=S)N(CC)C2=O)cc1	27	23	2	40	18	25
COc1ccccc1C(=O)Nc1nnc(S(=O)(=O)N2CCN(c3ccc(F)cc3)CC2)s1	12	13	13	24	-4	/
O=S(=O)(c1ccccc1F)N1CCN(Cc2cc3c(cc2Br)OCCO3)CC1	38	/	5	34	20	/
CC(/C=C/c1cccc([N+](=O)[O-])c1)=N/NC(=O)c1cccnc1	26	27	12	40*	10	21
CCCc1[nH]n(-c2ccc([N+](=O)[O-])cc2)c(=O)c1C(C)=NCc1ccncc1	25	/	9	7	-7	/
Nc1ncnc(Nc2ccc(F)cc2)n1	-7	16	-3	1	-3	/
CCOc1ccc(-n2cc(-c3ccccc3)c3c(=O)[nH]cnc32)cc1	38	-3	-66	55*	35	40*
Cc1cc(OCCOc2cccc3cccnc23)cc(C)c1Cl	3	14	26	41*	25	4
Cc1ccc(C)c(NS(=O)(=O)c2ccc(-c3coc(C)n3)cc2)c1	42	7	9	41*	10	24
O=C(NCc1ccccc1Br)c1ccc2c(c1)OCCO2	5	14	26	12	-12	/
COc1ccc(OCc2nnc(SCC(=O)Nc3ccccc3Cl)o2)cc1	-1	11	6	-14	3	/
O=C(C1CCN(S(=O)(=O)c2cccc3cccnc23)CC1)N1CC=C(c2ccccc2)CC1	29	-4	5	43*	28	17
Cc1nn(-c2ccc3ccccc3c2)c(=O)c2ccccc12	40	4	6	40*	35	28
O=C(CC1CCC1)Nc1cccc2c([N+](=O)[O-])cccc12	5	/	19	14	16	/
SMILES	tim23-1 inh	NALP1 yeast inh	NLRP3 yeast inh	tim10-1 inh	TIM10 inh	tim10-1 confirm
FC(F)(F)c1cccc(N2CCN(c3ccc4nnc(-c5ccccc5)n4n3)CC2)c1	20	19	6	49*	31	21
O=C(CCNc1ccc(Cl)c(C(F)(F)F)c1)c1ccco1	28	-2	15	43*	21	22
CC(NC(=S)Nc1ccc(Cl)cc1Cl)C(c1cccs1)N1CCCC1 (stereo unspecified)	34	28	14	41*	26	10
Cc1ccc(-c2csc(N3CCN(CCCn4c(-c5ccncc5)nc5ccccc54)CC3)n2)cc1	-14	20	-2	40*	-1	19
Cc1ccc(-c2csc3nc[nH]c(=O)c23)c(C)c1	2	11	12	-2	-15	/
CC1CCCN(C(=O)CSCC(=O)Nc2nc(-c3cccs3)cs2)C1 (stereo unspecified)	48	-18	22	37	24	/
